Holding throughout (test): qHTS profiling for inhibitors of Plasmodium falciparum proliferation (AID 504749); further: nearly all actives have a fitted effect of over 60% in size
Holding throughout (details): P. falciparum in erythrocytes, SYBR Green DNA, 72 h; series mostly up to 28.7 µM
(In general: qHTS replaces the single test concentration by a dilution series.)

For one experiment, the system named is CP203. The procedure, abridged: (§1)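 Three-day growth assay of blood-stage parasites in erythrocytes (0.3% parasitemia, 2.5% hematocrit) at 37 C, 5% CO2, quantified by SYBR Green DNA staining after overnight detergent lysis.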
The subject of another experiment is CP211. The procedure, abridged:
as §1

In the next experiment the test system is CP215. Summed up:
as §1

The next experiment deals with CP217. Summed up: as §1
The next experiment concerns CP237. Summed up: as §1
For another experiment, the system named is CP238. Summed up:
as §1

The subject of a further experiment is CP247. Summed up:
as §1

A further experiment relates to CP252. Summed up:
as §1

The next experiment deals with CP256. The procedure, abridged: as §1
The next experiment deals with CP250. Summed up:
as §1

Records with an inconclusive call do not appear. Calls of active or inactive are those of the source. The call rests on the fitted dose curve; in most records, active means well fitted inhibition curve with a large enough effect; inconclusive means small, poorly fitted or top-dose-only effect; inactive means flat fitted curve, though single readings scatter. Where a SMILES comes first, the peptide text is derived from it. [ ]: non-standard residue; d: D form. pGlu = O=C1CC[C@@H](C(=O)O)N1; Thz = O=C(O)[C@@H]1CSCN1

The values that follow come from PubChem BioAssay (NCATS).
Potency means the concentration at half of the fitted maximal effect.

On to `Cc1cc(O)c2ccccc2c1O`, for which the Potency entry in the experiment on CP203, with CP211, with CP215, in the experiment with CP217, with CP237 and with CP238 was “inactive” throughout. The Potency result with CP247, in the experiment on CP252 and with CP256 was “inactive” in each case.
For the molecule `C=C(Nc1ccc(OCC)cc1)Nc1ccc(OCC)cc1`, the Potency entry in the experiment with CP203, in the experiment with CP211, in the experiment on CP215, in the experiment on CP217, in the experiment on CP237 and in the experiment with CP238 was “inactive” each time. Moreover, the Potency entry with CP247, in the experiment with CP250, with CP252 and in the experiment with CP256 was “inactive” each time.
In the case of `Nc1cc(-c2ccncc2)c[nH]c1=O`, the Potency entry with CP211, in the experiment on CP215, in the experiment with CP217, with CP237, in the experiment with CP238 and with CP247 was “inactive” in each case. Also, the Potency result in the experiment on CP250, in the experiment with CP252 and with CP256 was “inactive” each time.
As to `Cc1ccc(O)c(-n2nc3ccccc3n2)c1`, the Potency result in the experiment with CP211, in the experiment with CP215, in the experiment with CP217, with CP237, in the experiment on CP238 and in the experiment with CP247 was “inactive” each time. Moreover, the Potency entry with CP250, in the experiment on CP252 and in the experiment on CP256 was “inactive” each time.
As to `C=CC(N)CCC(=O)O` (stereo not drawn), the Potency result in the experiment on CP211, in the experiment with CP215, with CP217, in the experiment on CP237, in the experiment on CP238 and with CP247 was “inactive” each time. Also, the Potency entry with CP250, in the experiment with CP252 and in the experiment with CP256 was “inactive” in each case.
Take `Cc1c(Nc2ncccc2C(=O)O)cccc1C(F)(F)F`: the Potency result in the experiment on CP211, in the experiment on CP215, in the experiment on CP217, in the experiment on CP237, in the experiment with CP238 and in the experiment on CP247 was “inactive” in each case. Besides, the Potency result in the experiment with CP250, with CP252 and with CP256 was “inactive” each time.
Consider `O=C(OCc1ccccc1)c1ccccc1`, for which the Potency result in the experiment with CP203, in the experiment on CP211, in the experiment with CP215, in the experiment on CP217, in the experiment with CP238 and in the experiment with CP247 was “inactive” throughout. Moreover, the Potency entry in the experiment on CP250, in the experiment on CP252 and in the experiment with CP256 was “inactive” throughout.
`O=C(O)c1ccccc1Nc1cccc(C(F)(F)F)c1`: the Potency result with CP203, in the experiment on CP211, in the experiment on CP215, in the experiment on CP217, with CP237 and in the experiment with CP238 was “inactive” each time. In addition, the Potency result in the experiment with CP247, with CP250, in the experiment with CP252 and in the experiment on CP256 was “inactive” each time.
On to `CC1(C)[C@@H](O)CC[C@]2(C)[C@H]3C(=O)C=C4[C@@H]5C[C@@](C)(C(=O)O)CC[C@]5(C)CC[C@@]4(C)[C@]3(C)CC[C@@H]12`, for which the Potency result with CP211, with CP215, with CP217, in the experiment on CP237, with CP238 and with CP247 was “inactive” throughout. Besides, the Potency entry with CP250, with CP252 and with CP256 was “inactive” throughout.
As for `CC1(C)C[C@@H]1C(=O)N/C(=C\CCCCSC[C@H](N)C(=O)O)C(=O)O`, the Potency entry in the experiment with CP203, in the experiment with CP211, in the experiment with CP215, with CP217, in the experiment with CP237 and with CP238 was “inactive” throughout. Further, the Potency result with CP247, in the experiment with CP250, in the experiment with CP252 and in the experiment with CP256 was “inactive” in each case.
Turning to `CC1OC1P(=O)(O)O` (stereo not drawn), the Potency result with CP203, in the experiment on CP211, in the experiment with CP215, with CP217, in the experiment on CP237 and in the experiment with CP238 was “inactive” in each case. Also, the Potency entry in the experiment on CP247, in the experiment with CP250, with CP252 and with CP256 was “inactive” throughout.
In the case of `Nc1c(CC(=O)O)cccc1C(=O)c1ccc(Br)cc1`, the Potency entry in the experiment on CP211, with CP215, in the experiment on CP217, in the experiment with CP237, in the experiment with CP238 and with CP247 was “inactive” in each case. Also, the Potency entry in the experiment with CP250, in the experiment with CP252 and in the experiment with CP256 was “inactive” each time.
In the case of `CCCC(=O)OC[C@@H](OC(=O)CCC)[C@@H](OC(=O)CCC)[C@H](Cn1c2nc(=O)[nH]c(=O)c-2nc2cc(C)c(C)cc21)OC(=O)CCC`, the Potency result with CP203, in the experiment with CP211, in the experiment on CP215 and in the experiment on CP237 was “inactive” each time.
For `CC(N)C(=O)OC(C)(C)Cc1ccc(Cl)cc1` (stereo not drawn), the Potency in the experiment with CP203 is 12 µM (active); in the experiment on CP237 it was 4.47 µM (active). In addition, the Potency entry with CP250 and with CP256 was “inactive” throughout.
Turning to `C#C[C@]1(O)CC[C@H]2[C@@H]3CCc4cc(O)ccc4[C@H]3CC[C@@]21C`, the Potency entry in the experiment on CP203, in the experiment with CP211, in the experiment with CP215, with CP217, in the experiment on CP237 and with CP238 was “inactive” throughout. Further, the Potency entry in the experiment on CP247, with CP250, with CP252 and in the experiment on CP256 was “inactive” throughout.
Take `O=C(O)/C=C/C(O)c1ccc(Cl)cc1` (stereo not drawn): the Potency result in the experiment with CP211, in the experiment on CP215, in the experiment on CP217, in the experiment on CP237, in the experiment on CP238 and with CP247 was “inactive” throughout. In addition, the Potency entry with CP250, in the experiment on CP252 and with CP256 was “inactive” throughout.
With `Cc1ccc(C(=O)c2ccc(CC(=O)O)n2C)cc1`, the Potency result in the experiment with CP203, in the experiment with CP211, in the experiment with CP215, in the experiment on CP217, in the experiment with CP237 and with CP238 was “inactive” throughout. Besides, the Potency result in the experiment with CP247, in the experiment with CP250, in the experiment with CP252 and in the experiment on CP256 was “inactive” in each case.
Turning to `Oc1c(Br)cc(Br)c2cccnc12`, the Potency entry in the experiment on CP211, in the experiment with CP215, in the experiment with CP217, in the experiment on CP237, with CP238 and with CP247 was “inactive” each time. Besides, the Potency entry in the experiment on CP250, with CP252 and with CP256 was “inactive” each time.
`O=C(Nc1ccc(C(=O)O)c(O)c1)c1ccccc1`: the Potency entry in the experiment on CP203, with CP211, with CP215, in the experiment with CP217, with CP237 and in the experiment on CP238 was “inactive” each time. Moreover, the Potency entry in the experiment with CP247, in the experiment with CP250, in the experiment with CP252 and in the experiment on CP256 was “inactive” throughout.
For `O=C(O)[C@H](O)[C@@H](O)[C@H](O)[C@H](O)CO`, the Potency result with CP203, in the experiment on CP211, in the experiment with CP215, in the experiment with CP217, with CP237 and with CP238 was “inactive” throughout. In addition, the Potency result with CP247, in the experiment on CP250, in the experiment on CP252 and in the experiment with CP256 was “inactive” throughout.
With `CCCCC[C@H](O)/C=C/[C@@H]1[C@@H](C/C=C\CCCC(=O)O)[C@@H](O)C[C@H]1O`, the Potency result in the experiment on CP203, in the experiment with CP211, in the experiment on CP215, in the experiment on CP217, in the experiment with CP237 and with CP238 was “inactive” throughout. Also, the Potency entry with CP247, in the experiment on CP250, in the experiment on CP252 and in the experiment on CP256 was “inactive” in each case.
For the molecule `CN1[C@@H]2CC[C@H]1CC(OC(=O)C(CO)c1ccccc1)C2` (stereo partly drawn), the Potency result in the experiment on CP203, in the experiment on CP211, in the experiment with CP215, with CP217, in the experiment on CP237 and in the experiment with CP238 was “inactive” each time. Further, the Potency result in the experiment with CP247, in the experiment with CP250 and with CP252 was “inactive” throughout.
Turning to `CCCCCCCCCCCCCCCC(=O)OC(C)C`, the Potency entry with CP203, in the experiment with CP211, with CP215, with CP217, in the experiment on CP237 and with CP238 was “inactive” throughout. Also, the Potency result with CP247, in the experiment with CP250, in the experiment with CP252 and in the experiment with CP256 was “inactive” in each case.
Consider `O=C1CC[C@@H](C(=O)N2CSC[C@H]2C(=O)O)N1` ([pGlu]-[Thz]-OH), for which the Potency entry with CP203, in the experiment on CP211, in the experiment with CP215, in the experiment with CP217, with CP237 and in the experiment with CP238 was “inactive” in each case. Besides, the Potency entry in the experiment with CP247, with CP250, in the experiment on CP252 and with CP256 was “inactive” each time.
As to `CCCOC(=O)c1ccc(O)cc1`, the Potency entry with CP211, in the experiment on CP215, with CP217, in the experiment with CP237, with CP238 and in the experiment with CP247 was “inactive” throughout. The Potency result with CP250, with CP252 and with CP256 was “inactive” in each case.
With `COc1cc(CNC(=O)CCCC/C=C/C(C)C)ccc1O`, the Potency result in the experiment with CP211, in the experiment on CP215, in the experiment on CP217, in the experiment with CP237, with CP238 and in the experiment with CP247 was “inactive” each time. The Potency entry with CP250, with CP252 and in the experiment with CP256 was “inactive” each time.
For `CC(C(=O)O)c1ccc2c(c1)[nH]c1ccc(Cl)cc12` (stereo not drawn), the Potency result in the experiment on CP211, in the experiment with CP215, in the experiment on CP217, in the experiment with CP237, with CP238 and in the experiment on CP247 was “inactive” throughout. Also, the Potency result with CP250, in the experiment on CP252 and in the experiment with CP256 was “inactive” in each case.
Regarding `CN1CCN(c2cc3c(nn2)Oc2ccccc2N3C)CC1`, the Potency entry with CP211, with CP215, in the experiment with CP217, in the experiment on CP237, in the experiment with CP238 and in the experiment on CP247 was “inactive” each time. Besides, the Potency entry in the experiment with CP250, with CP252 and in the experiment on CP256 was “inactive” each time.
Turning to `CCC1C(=O)OCC1Cc1cncn1C` (stereo not drawn), the Potency result in the experiment with CP203, in the experiment on CP211, with CP215, in the experiment with CP217, in the experiment on CP237 and with CP238 was “inactive” each time. The Potency entry in the experiment with CP247, in the experiment on CP250, in the experiment with CP252 and in the experiment on CP256 was “inactive” throughout.
On to `O=C(/C=C/c1ccccc1)NCCO`, for which the Potency result in the experiment with CP203, in the experiment on CP211, in the experiment on CP215, in the experiment on CP217, with CP237 and in the experiment on CP238 was “inactive” in each case. The Potency result with CP247, in the experiment on CP250, in the experiment with CP252 and in the experiment with CP256 was “inactive” each time.
